Test results published in PubChem BioAssay (NCI).
The panel holds about 83,000 compounds, 20% with a hit somewhere; the sample as a whole holds those more often.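 Values shown are percent growth following 48 h exposure of cells in 96-well plates to a single concentration of compound; below 10 was considered active.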 Active and inactive are the calls of the source.

What was measured:
Test in all cases: NCI-60 one-dose screen, 48 h (100 = growth as untreated, 0 = no growth, -100 = all killed)
Settings in all cases: 10 µM unless noted
[1] = tested on: NCI-H23 lung
[2] = tested on: NCI-H226 lung
[3] = tested on: NCI-H322M lung
[4] = tested on: HOP-62 NSCLC
[5] = tested on: NCI-H460 lung
[6] = tested on: HOP-92 NSCLC
[7] = tested on: NCI-H522 lung
[8] = tested on: A549/ATCC NSCLC
[9] = tested on: 786-0 renal
[10] = tested on: COLO 205 colon
[11] = tested on: DU-145 prostate
[12] = tested on: K-562 leukemia
[13] = tested on: MALME-3M melanoma
[14] = tested on: MDA-MB-231 breast
[15] = tested on: RXF 393 renal
[16] = tested on: SF-268 CNS
[17] = tested on: SF-295 CNS
[18] = tested on: SF-539 CNS
[19] = tested on: UACC-257 melanoma
[20] = tested on: M14 melanoma

Measured: growth

N#Cc1c(-c2ccc(Cl)cc2)nc(N=Nc2c(O)[nH]c3ccc(Cl)cc23)nc1N1CCOCC1
inactive: [1] 84.8% | [2] 85.6% | [3] 96.5% | [4] 96.3% | [5] 98.4% | [6] 89.5% | [7] 93.6% | [8] 102% | [9] 103% | [10] 105% | [11] 103% | [12] 116% | [13] 88.8% | [14] 82.9% | [15] 95.7% | [16] 95.8% | [17] 102% | [18] 97.8% | [19] 107% | [20] 93.6%

Cn1c(=O)c2c(nc3n(-c4ccc(Cl)cc4Cl)c(Sc4nc(-c5ccccc5)c(C#N)c(=O)[nH]4)cn23)n(C)c1=O
inactive: [1] 65% | [2] 56.4% | [3] 26.4% | [4] 54.8% | [5] 13.9% | [6] 34.4% | [7] 59.6% | [8] 20.9% | [9] 15.1% | [10] 71.8% | [11] 50.5% | [12] 84% | [13] 45.2% | [14] 27.7% | [15] 59.1% | [16] 61.9% | [17] 44.4% | [18] 30.6% | [19] 99.9% | [20] 84%

CN1CCN(c2ccc3nc(-c4ccc(OCCCCN5CCN(CCCCN6C(=O)c7cccc8cccc(c78)C6=O)CC5)cc4)[nH]c3c2)CC1
active: [6] -54.4%
inactive: [1] 85.3% | [2] 86.6% | [3] 90.5% | [4] 64.1% | [5] 71.9% | [7] 65% | [8] 57.1% | [9] 53% | [10] 77.8% | [11] 45% | [12] 56.5% | [13] 28% | [14] 62.7% | [15] 16.1% | [16] 65.7% | [17] 29.1% | [18] 39.8% | [19] 59.8% | [20] 94.9%

O=C1c2cc3c(cc2-c2c1c1ccc(F)cc1c(=O)n2C[C@H](O)[C@H](O)[C@H](O)CO)OCO3
active: [1] -49.4% | [2] -34.7% | [3] 8.49% | [4] -23.1% | [5] 1% | [6] -7.34% | [7] -24.6% | [8] -45.1% | [9] 0.283% | [10] -30.9% | [11] -1.68% | [12] 5.32% | [13] -48.9% | [14] -1.24% | [15] -57.2% | [16] 1.96% | [17] -23.6% | [18] -41.1% | [19] -43.4% | [20] -20.4%
